What all share (assay): NCI-60 one-dose screen, 48 h (100 = growth as untreated, 0 = no growth, -100 = all killed)
Common to all, as to conditions: 10 µM unless noted

For assay [1], the system named is DU-145 prostate.
Assay [2] relates to K-562 leukemia.
The test system of assay [3] is MALME-3M melanoma.
In assay [4] the test system is MDA-MB-231 breast.
The test system of assay [5] is RXF 393 renal.
Assay [6] concerns SF-268 CNS.
Assay [7] concerns SF-295 CNS.
The test system of assay [8] is SF-539 CNS.
In assay [9] the test system is UACC-257 melanoma.
In assay [10] the test system is M14 melanoma.

“And” between values parts separate entries of the source, which are not always exact repeats. Equal values may be shown once. This is part of a sample that, as a whole, favours compounds with a hit. Of some 83,000 tested, about 20% had one in any assay.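 Single-dose data. Exposure time 48 hours. Values below 10 considered active.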 Unmarked numbers belong to inactive results. The source made the active and inactive calls.

Take `COc1c(F)cc(-n2c(C(=O)N3CC(F)C3)cc3cccnc32)cc1F`: the growth in assay [1] is 106%; in assay [2] it was 95.5%; in assay [3], 121%; in assay [4] it was 96.5%; in assay [5] it was 107%; in [6], 94.9%. Besides, the growth in [7] is 102%; in [8], 98%; in assay [9], 102%; in assay [10], 119%.
In the case of `O=C1CCc2c(sc3[nH]c(=S)n(Cc4ccc(Cl)cc4)c(=O)c23)C1`, the growth in assay [1] is 23.7%; in assay [2] it was 11%; in assay [3], 1.17% (active); in assay [4] it was -24.7% (active); in [5] it was 5.18% (active); in assay [6] it was 18.7%. Further, the growth was -6.67% (active) in assay [7], -57.4% (active) in assay [8], -14.9% (active) in assay [9] and 12.4% in assay [10].
As to `COc1ccc(/C=C/C(=O)c2cc3c(N)c(C(=O)Nc4ccccc4Cl)sc3nc2C)cc1`, the growth in [1] is 46.3%; in assay [2], 38.9%; in [3], 21%; in [4] it was 33.8%; in [5], -3.54% (active); in [6], 53.3%. Besides, the growth in assay [7] was 48.5%; in assay [8], 36.2%; in [9], 63.8%; in assay [10], 12.1%.
With `N#Cc1ccccc1-c1ccc(Cn2c(-c3cscn3)nc3c(Cl)cccc32)cc1`, the growth in assay [1] was 86.5%; in assay [2], 49.2%; in assay [3], 92.4%; in assay [4], 79.7%; in assay [5], 99.5%; in [6], 71.3%. In addition, the growth in assay [7] was 67.9%; in [8], 82.9%; in assay [9] it was 89.5%; in [10] it was 87.1%.
For `CC/C=C\C/C=C\C[C@H](O)C/C=C1/C(=O)C=C[C@@H]1C/C=C\CCCC(=O)OC`, the growth is 6.78% (active) in assay [1]; 3.6% (active) in assay [2]; -5.8% (active) in assay [3]; -5.48% (active) in [4]; -58.2% (active) in assay [5]; 8.53% (active) in assay [6]. Further, the growth in assay [7] was -8.95% (active); in [8], 1.23% (active); in assay [9] it was -13.9% (active); in assay [10], -23% (active).
As for `COc1cccc(C2C(C#N)=C(N)Oc3cc(OCCCCCC[P+](c4ccccc4)(c4ccccc4)c4ccccc4)ccc32)c1` (stereo not given), the growth in [1] is 1.62% (active); in assay [2], -21.2% (active); in [3], -73.3% (active); in assay [4] it was -54.1% (active); in assay [5], -63.8% (active); in assay [6] it was -38.5% (active). Also, the growth was -41.4% (active) in [7], -58.1% (active) in assay [8], -21.5% (active) in assay [9] and -49.7% (active) in assay [10].
`Cc1ccc(Cl)cc1N1CCN(C(=O)[C@@H]2C[C@@H]2c2ccc(F)cc2)CC1`: the growth in assay [1] is 114%; in assay [2], 75.6%; in assay [3] it was 95%; in assay [4] it was 102%; in assay [5], 103%; in assay [6], 90.1%. In addition, the growth is 88.9% in [7], 95.6% in [8], 95.4% in assay [9] and 93.4% in [10].
With `COc1ccc(/C=C2\COc3ccc(O)c(O)c3C2=O)c(OC)c1OC`, the growth was 13.9% in assay [1]; 9.86% (active) in assay [2]; 24.2% in [3]; -2.18% (active) in assay [4]; 50.8% in assay [5]; 48% in assay [6]. For the same molecule, the growth in [7] is 91.7%; in assay [8], -9.26% (active); in assay [9], 45.6%; in assay [10], 38.4%.
On to `COc1ccc(Oc2nc(Nc3ccc(N4CCOCC4)cc3)ncc2NC(=O)c2cccc(C(F)(F)F)c2)cc1`, for which the growth in assay [1] was 91.9%; in assay [2], 56%; in assay [3], 97.5%; in assay [4], 69.1%; in assay [5], 65.6%; in assay [6] it was 89.5%. The growth in assay [7] is 85.6%; in assay [8], 77.3%; in assay [9] it was 98.2%; in assay [10], 80.7%.
Regarding `CCCCCO/N=C\c1c2c(O)c3c(O)c(C)c4c(c3c1O)C(=O)C(C)(O/C=C\C(OC)C(C)C(OC(C)=O)C(C)C(O)C(C)C(O)C(C)/C=C\C=C(\C)C(=O)N2)O4` (stereo not given), the growth in assay [1] is 36%; in assay [2] it was 17.6%; in [3], 41.2%; in assay [4] it was 31.4%; in assay [5], 36.6%; in assay [6], 31.2%. Besides, the growth in [7] is 7.23% (active); in assay [8], 37.3%; in [9] it was 8.59% (active); in assay [10] it was 28.2%.
In the case of `Cc1nnc(NS(=O)(=O)c2ccc(N=Nc3ccc(N)nc3N)cc2)s1`, the growth in assay [1] is 118% and 105%; in assay [2], 105%; in [3], 110%; in assay [4], 95.7% and 112%; in [5], 134% and 136%; in assay [6] it was 115% and 106%. Also, the growth in assay [7] was 127% and 102%; in [8], 110% and 103%; in assay [9] it was 105% and 117%; in [10] it was 101% and 108%.
Consider `CCOC(=O)C1=C(C)NC(=O)NC1c1c(Cl)n(-c2ccccc2)c2ccccc12` (stereo not given), for which the growth in [1] was 85.7%; in assay [2], 43.4%; in [3] it was 86.2%; in assay [4] it was 81.5%; in assay [5], 55.6%; in [6], 86.7%. Besides, the growth was 85.5% in assay [7], 87.9% in [8], 88.3% in assay [9] and 86.5% in assay [10].
